The values that follow come from PubChem BioAssay (NCATS).

Molecules are shown by their SMILES. Several values for one entry are separate records, joined by “and”; a condition that tells them apart may be missing. Identical values can stand only once. Records with an inconclusive call do not appear. Some structures have more than one record in an assay (separate samples or runs), and their calls can disagree. A number with no mark means an inactive call. Activity calls are given as the source filed them. Calls come from the whole dose curve; as a rule, active = well fitted curve in the direction sought with a large enough effect; inconclusive = small, poorly fitted or top-dose-only effect, or another doubt; inactive = no such curve, though single readings can be large; an effect the other way counts as inactive or inconclusive.

In assay [1] the test system is Tov112D. Nature of the assay: Primary qHTS to identify gynecologic anti-cancer compounds using libraries of approved drugs and bioactive compounds (AID 1345084). Note: nearly all actives have a fitted effect of over 55% in size. The conditions noted are these: Gynecologic cancer cell panel viability, ATPlite luminescence, 48 h; series mostly up to 57.5 µM. The gist of the method:
(§1)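 In this quantitative HTS, cell killing is estimated from loss of ATP-dependent luciferase light. Cells see five compound concentrations over a 48 h exposure.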

Assay [2] can be described thus: Drug repurposing screens with cells derived from glioblastoma tumor samples (AID 1345199). Note: nearly all actives have a fitted effect of over 40% in size. The conditions noted are these: GBM patient neurospheres viability, ATP luminescence, 48 h. The gist of the method: (§2)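 Primary testing used CD133+ neurospheres from four GBM patients, seven concentrations, 48 h exposure and ATP-based viability; confirmation added three slower-growing patient lines.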

The nature of assay [3]: qHTS assay to identify inhibitors of the type 1 interferon - major histocompatibility complex class I in skeletal muscle: Counter screen cell viability and HiBit confirmation (AID 1347412). Note: nearly all actives have a fitted effect of over 60% in size. The conditions noted are these: iHSKM muscle cells + IFN-b, HiBiT or CellTiter-Glo, 24 h. A digest of the protocol: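 Human myoblast knock-in line, 4.0 ng/ml IFN-beta stimulation, 24 h compound treatment. Endpoints: HiBiT lytic luminescence (HLA-B level) and CellTiter Glo (ATP). Dosing 12 concentrations, 3-fold steps, 46 uM highest final.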
(In general: qHTS replaces the single test concentration by a dilution series.)

Assay [4] deals with Tov-21-G. Description: Primary qHTS to identify gynecologic anti-cancer compounds using libraries of approved drugs and bioactive compounds (AID 1345084). Note: nearly all actives have a fitted effect of over 55% in size. The conditions noted are these: Gynecologic cancer cell panel viability, ATPlite luminescence, 48 h; series mostly up to 57.5 µM. The gist of the method:
as §1

The test system of assay [5] is astro. Description: Drug repurposing screens with cells derived from glioblastoma tumor samples (AID 1345199). Note: nearly all actives have a fitted effect of over 40% in size. The conditions noted are these: viability, ATP luminescence, 48 h; series mostly up to 45.9 µM. A digest of the protocol: as §2
The mark [6] stands for this setting: at 46.1 µM (top of the series), tumour line C.
Where [7] appears, read: at 45.9 µM (top of the series), tumour line B.
Setting [8] is: at 45.9 µM (top of the series), tumour line D.
Where [9] appears, read: at 46 µM (top of the series), tumour line A.
% is set by controls: 0 for no effect and ±100 for the full control effect; potency is the fitted concentration of half-maximal effect.

For `C[C@H](Oc1cc(-c2cnn(C3CCNCC3)c2)cnc1N)c1c(Cl)ccc(F)c1Cl`, in assay [1], the Potency result was “inactive”.

Regarding `CCCCCCCC(=O)CC[C@@H]1[C@@H](C/C=C\CCCC(=O)OC(C)C)[C@@H](O)C[C@H]1O`, the activity, negative = cell killing in assay [2] (setting [6]) was -21.1%. Further, the Potency in assay [2] (tumour line A) is 11.2 µM (active); in assay [2] (tumour line D), 15.8 µM (active).

Take `C=C(C=O)[C@]1(O)C[C@@]2(C)C(=CC1=O)C=C[C@H](OC(=O)/C=C/C=C/[C@H](C)CC)[C@@H]2C`: the Potency entry in assay [1] is “inactive”.

For `CN1CCN(C2CCN(C(=O)Nc3cc(Oc4ccc(NC(=O)C5(C(=O)Nc6ccc(F)cc6)CC5)c(F)c4)ccn3)CC2)CC1`, the Potency result in assay [1] is “inactive”. Also, the Potency in assay [3] (HiBiT) was 4.97 µM (active); in assay [3] (Viability), 14 µM (active).

With `Nc1ncnc(Nc2ccc(Cl)cc2)n1`, the activity, negative = cell killing in assay [2] (setting [7]) is -4.5%; in assay [2] (setting [8]), -28%; in assay [2] (setting [6]), -9.25%. The Potency in assay [2] (tumour line A) is 35.5 µM (active).

Consider `CCCC(CCC)C(=O)Nc1ccn([C@@H]2O[C@H](CO)[C@@H](O)C2(F)F)c(=O)n1`, for which the Potency in assay [1] was 10 µM (active).

With `C/C=C(/C)C(=O)O[C@H]1[C@H](OC(=O)/C(C)=C\C)[C@@]23C(CC1(C)C)[C@]1(CCC4[C@@]5(C)CC[C@H](O[C@@H]6O[C@H](C(=O)O)[C@@H](O)[C@H](O[C@@H]7O[C@H](CO)[C@H](O)[C@H](O)[C@H]7O[C@@H]7O[C@@H](C)[C@H](O)[C@@H](O)[C@H]7O[C@@H]7OC[C@@H](O)[C@H](O)[C@H]7O)[C@H]6O[C@@H]6O[C@H](CO)[C@H](O)[C@H](O)[C@H]6O)C(C)(C)C5CC[C@@]4(C)[C@]1(C)C[C@H]2O)O[C@H]3O` (some centres not stated), in assay [1], the activity change, negative = cytotoxicity is -22.5% [at 6.55 µM].

On to `CCn1c2ccccc2c2cc(Nc3ccnc(NCCCN4CCOCC4)n3)ccc21`, for which the Potency result in assay [4] and in assay [1] was “inactive” throughout.

With `O=C1Nc2nc(-c3c(O)cccc3OCC3CC3)cc([C@@H]3CCCNC3)c2CO1`, the Potency in assay [4] was 14.1 µM (active); in assay [1], 22.4 µM (active); in assay [3] (HiBiT), 7.01 µM (active). The activity change, negative = inhibition in assay [3] (Viability, at 45.9 µM (top of the series)) is -25%.

`COc1cc(Br)c(S(=O)(=O)Nc2ccc(Cl)c(O[C@@H]3CCN(C)C3)c2)cc1OC`: the Potency result in assay [1] was “inactive”.

As for `CC(C)c1cc2c(N3CCN(C4=NCC(C)(C)S4)CC3)ncnc2s1`, the Potency entry in assay [4] and in assay [1] was “inactive” throughout.

Regarding `C=C1/C(=C/C=C2\CCC[C@]3(C)[C@@H]([C@H](C)CC[C@@H](O)C(C)(C)O)CC[C@@H]23)C[C@@H](O)C[C@@H]1O`, in assay [1], the Potency result was “inactive”.

For `COc1cc(/C=N\NC(=O)c2ccc3c(c2)OCO3)ccc1OCc1ccccc1`, the Potency entry in assay [4] and in assay [1] was “inactive” throughout.

For the compound `COc1cc2c(c(OC)c1OC)-c1c(cc3c(c1OC)OCO3)C[C@@H](C)[C@](C)(O)C2`, the activity, negative = cell killing in assay [2] (setting [7]) is -5.29% and -6.75%; in assay [2] (setting [8]) it was -7.05% and -25.9%; in assay [2] (setting [9]) it was -25%; in assay [2] (setting [6]) it was -33.4% and -14.4%. Further, in assay [2] (tumour line A), the Potency is 22.4 µM (active). For the same compound, in assay [5], the Potency result was “inactive”.

Consider `C=C1C(=O)O[C@@H]2/C=C(\CO)CC/C=C(/C=O)C[C@@H](O)[C@@H]12`, for which the Potency in assay [4] is 14.1 µM (active). Besides, the Potency entry in assay [1] is “inactive”.

As to `CC(=O)O[C@H]1CC[C@@]2(C)C(=CC[C@@H]3[C@@H]2CC[C@]2(C)C(c4cccnc4)=CC[C@@H]32)C1`, the figures for the activity, negative = cell killing in assay [2] (setting [7]) and in assay [2] (setting [6]) were -19.3% and -13.1%, respectively. For the same compound, the Potency in assay [2] (tumour line A) is 11.2 µM (active).

For `O=C[C@H](O)[C@@H](O)[C@H](O[C@H]1O[C@H](CO)[C@@H](O[C@H]2O[C@H](CO)[C@@H](O)[C@H](O)[C@H]2O)[C@H](O)[C@H]1O)[C@H](O)CO`, the activity, negative = cell killing in assay [2] (setting [7]) was -5.93%; in assay [2] (setting [8]) it was -7.07%; in assay [2] (setting [9]) it was -21.5%; in assay [2] (setting [6]) it was 5.59%. For the same compound, in assay [5], the Potency entry was “inactive”.

Take `O=C1O[C@H]2[C@H](O)[C@@H]1OC(O)[C@H]2O` (some centres not stated): the activity, negative = cell killing in assay [2] (setting [7]) is -7.22%; in assay [2] (setting [8]) it was -9.05%; in assay [2] (setting [9]), -25.4%; in assay [2] (setting [6]) it was 16.3%. For the same compound, the Potency entry in assay [5] is “inactive”.

`CCC(CN)CC(C)CCNCC(O)CNCC(C)CC(CC)CN` (configuration not stated): the activity, negative = cell killing is -0.989% in assay [2] (setting [7]), -7.35% in assay [2] (setting [8]), -19.2% in assay [2] (setting [9]) and -0.671% in assay [2] (setting [6]). Further, in assay [5], the Potency entry is “inactive”.

Take `CCCCCCCCCCCCCCCCCC(=O)[O][Al]`: the activity, negative = cell killing is -8.38% in assay [2] (setting [7]), -6.36% in assay [2] (setting [8]), -12.4% in assay [2] (setting [9]) and -6.43% in assay [2] (setting [6]). In addition, the Potency result in assay [5] is “inactive”.

On to `CCCCC(=O)O`, for which the activity, negative = cell killing in assay [2] (setting [7]) is -3.62% and -8.26%; in assay [2] (setting [8]), 6.9% and -1.28%; in assay [2] (setting [9]) it was -15.7%; in assay [2] (setting [6]), -7.54% and 1.54%. Also, in assay [5], the Potency entry is “inactive”.

`CC(=O)N[C@@H](C=O)[C@H](O)[C@H](O)[C@@H](O)CO`: the activity, negative = cell killing was -7.64% and 0.13% in assay [2] (setting [7]); -11.8% and 0.539% in assay [2] (setting [8]); 1.93% in assay [2] (setting [9]); 6.46% and 10.4% in assay [2] (setting [6]). In assay [5], the Potency result was “inactive”.
